# Records with an inconclusive call do not appear. Activity calls are given as the source filed them. Calls follow the shape of the dose curve; as a rule, active = well fitted cell-killing curve with a large enough effect in the repeat runs; inconclusive = weak or mixed curves, or effect the other way; inactive = no such curve, though single readings can be large or run the other way.
# Assay: qHTS assay to identify small molecule agonists of the estrogen receptor alpha (ER-alpha) signaling pathway in the presence of an antagonist - cell viability counter screen (AID 1259386);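 also: cells exposed to compounds for 22 h at 37 °C before the viability read; nearly all actives have a fitted effect of over 30% in size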
# Conditions: VM7Luc4E2 viability, CellTiter-Fluor fluorescence, 22 h; series mostly up to 92.4 µM; activity change, negative = cytotoxicity: at the top concentration
# Text: National Center for Advancing Translational Sciences [NCATS]
# NIH Chemical Genomics Center [NCGC]
# U.S. Environmental Protection Agency [EPA]
# National Institutes of Environmental Health Sciences [NIEHS]
# National Toxicology Program [NTP]
# U.S. Food and Drug Administration [FDA]
# Estrogen receptor (ER), a member of nuclear hormone receptor plays an important role in development, metabolic homeostasis and reproduction. Two subtypes of ER, ER-alpha and ER-beta, have similar expression patterns with some uniqueness in both types. Endocrine disrupting chemicals (EDCs) and their interactions with steroid hormone receptors like ER causes disruption of normal endocrine function. Therefore, it is important to understand the effect of environmental chemicals in ER signaling pathway. For identifying ER agonists, VM7Luc4E2 cell line has been used in the current assay.
# VM7Luc4E2 cell line (provided by Denison MS, University of California) endogenously expresses full-length ER-alpha and is stably transfected with a plasmid containing four estrogen responsive elements (ERE) upstream of a luciferase reporter gene. This current screening for measuring luciferase reporter gene activity using VM7Luc4E2 cells against Tox21 10K library collection is a confirmation study on agonist mode screening in presence of ER-antagonist (ICI-182,780) at 10.0nM final concentration. The cytotoxicity of the compounds was tested in parallel by measuring the cell viability using CellTiter-Fluor assay system (Promega, Madison, WI) in the same wells.
# Tox21 Assay Protocol Summary:
# VM7Luc4E2 cells were cultured in phenol red free assay medium containing 10% charcoal stripped FBS for 5 days prior to the assay. The cells were dispensed at 4,000 cells in 4uL of assay medium per well into white wall/solid-bottom 1536-well plates (Corning Life Sciences, Corning, NY) using a Multidrop Combi (Thermo Fisher Scientific Inc., Waltham, MA) dispenser. After the assay plates were incubated at 37C and 5% CO2 for 24hr, 1uL of 10.0nM (final concentration) ICI-182,780 or assay buffer was added using two separate tips of Flying Reagent Dispenser (FRD, Aurora Discovery, San Diego, CA). Then 23nL of compounds dissolved in DMSO at 15 concentrations and positive controls or DMSO only was transferred to the assay plates by a Pintool station (Wako, San Diego, CA). The assay plates were incubated at 37C and 5% CO2 for 22hr. After 21hr incubation at 37C, 1uL/well CellTiter-Fluor reagent (Promega Corporation, Madison, WI) was added to each well using FRD and after 1hr incubation at 37C and 5% CO2, the fluorescence signal was measured on ViewLux plate reader (PerkinElmer, Shelton, CT).
# % is scaled to controls: 0 for no effect and ±100 for the full control effect; potency is read from the fitted curve at half-maximal effect.
Structure (SMILES),"activity change, negative = cytotoxicity",Potency
CC1CCc2nccnc21 (stereo not given),0.016% (inactive),–
COc1ccc(C)cc1,-3.42% (inactive),–
Nc1nc(-c2ccc([N+](=O)[O-])cc2)cs1,-13.1% (inactive),–
C/C(C=O)=C\c1ccccc1,0.133% (inactive),–
COc1cc(S(=O)(=O)Nc2ccccc2)c(OC)cc1N,-1.22% (inactive),–
CN(C)CC/C=C1\c2ccccc2Sc2ccc(Cl)cc21,1.27% [at 42.5 µM] (inactive),–
Cc1cc(CCC(=O)OCCOCCOCCOC(=O)CCc2cc(C)c(O)c(C(C)(C)C)c2)cc(C(C)(C)C)c1O,1.73% (inactive),–
CCCCCCCC/C=C\CCCCCCCC(=O)OCCO,-0.3% (inactive),–
CC(CO)(CO)C(=O)O,3.12% (inactive),–
Nc1ccc(N=Nc2ccc(N)cc2)cc1,–,24.3 µM (active)
COc1ccc(-n2nc(C(F)F)cc2-c2ccc(S(C)=O)cc2)cc1 (stereo not given),-0.259% (inactive),–
C=C(C)C(=O)OCCC(F)(F)C(F)(F)C(F)(F)C(F)(F)C(F)(F)C(F)(F)F,-4.89% (inactive),–
CCN(CC)CCNC(=O)c1cc(Cl)c(N)cc1OC,2.02% [at 42.5 µM] (inactive),–
CCCCCCCC/C=C/C(=O)O,1.25% [at 42.5 µM] (inactive),–
CCCCCCCCCCCCCCN(C)C,-8.37% [at 19 µM] (inactive),–
CCCCC(CC)COS(=O)(=O)O (stereo not given),2.03% (inactive),–
NC(=O)c1ccccc1[N+](=O)[O-],2.01% (inactive),–
O=S(=O)(O)CO,0.272% (inactive),–
SCCc1cnccn1,-8.66% (inactive),–
CC(C)c1ccc(C#N)cc1,-2.03% (inactive),–

Structure (SMILES),"activity change, negative = cytotoxicity",Potency
Oc1cccc2[nH]ccc12,1.56% [at 42.5 µM] (inactive),–
CCN(Cc1cccc(S(=O)(=O)O)c1)c1ccc(C(=C2C=CC(=[N+](CC)Cc3cccc(S(=O)(=O)O)c3)C=C2)c2ccc(O)cc2S(=O)(=O)[O-])cc1,–,16.6 µM (active)
ClC1=C(Cl)C1(Cl)Cl,0.338% (inactive),–
C=CC(=O)O,3.8% [at 42.5 µM] (inactive),–
CCCCCCCC(=O)Oc1c(Br)cc(C#N)cc1Br,-5.06% (inactive),–
Cc1ccc2c(c1)CCCN2,-6.08% (inactive),–
CCN(CC)CCOc1ccccc1C(=O)CCc1ccccc1,-9.04% [at 42.5 µM] (inactive),–
Cc1cccc2sc(N)nc12,0.501% (inactive),–
O=[N+]([O-])c1ccc2ncccc2c1,3.26% (inactive),–
O=C(Nc1ccc(C(=O)O)c(O)c1)c1ccccc1,0.727% [at 42.5 µM] (inactive),–
Cc1cc(CCCOc2c(C)cc(-c3noc(C(F)(F)F)n3)cc2C)on1,0.52% [at 42.5 µM] (inactive),–
Cc1c[nH]c2ccccc12,2.55% [at 42.5 µM] (inactive),–
c1ccc2sc(SSc3nc4ccccc4s3)nc2c1,9.75% [at 19 µM] (inactive),–
CC1=C2[C@@H]([C@H](C)CC[C@H]2/C=C(\C)C(=O)O)[C@H](O)C1,-4.73% (inactive),–
CO[C@@H]1[C@@H](OC)[C@H](C)[C@@](O)(CC(=O)O)O[C@H]1[C@H](C)[C@H]1O[C@@]2(CC[C@@](C)([C@H]3CC[C@@](C)([C@@H]4O[C@@H]([C@H]5O[C@](C)(O)[C@H](C)C[C@@H]5C)C[C@@H]4OC4C[C@H](OC)[C@@H](OC)[C@H](C)O4)O3)O2)C[C@H](O)[C@H]1C (stereo not given in full),–,2.37 µM (active)
N[C@@H](Cc1cc(I)c(O)c(I)c1)C(=O)O,0.862% [at 42.5 µM] (inactive),–
Nc1ccc(NC(=O)c2ccc(N)cc2)cc1,4.63% (inactive),–
O=C1c2ccccc2C(=O)c2c(O)ccc(O)c21,-11.2% (inactive),–
CC(C)(C)NCC(O)COc1cccc2c1C[C@H](O)[C@H](O)C2 (stereo not given in full),1.3% [at 42.5 µM] (inactive),–
O=C(O)CCCc1c[nH]c2ccccc12,-1.74% (inactive),–
